# Source: PubChem BioAssay AID1224904 (Broad Institute, 2016)
# Among all 37,000 compounds or so, about 290 (0.78%) were called active. Not shown: some 10% with an inconclusive outcome.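 How the source made its calls: active means mean inhibition of at least 10% in the main channel, exceeding the control channel by a set limit; inconclusive means inhibition of 10% or more but channel gap under a set limit; inactive means mean inhibition below 10%.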 The list comes from a sample in which actives are over-represented; it also holds similar structures and randomly drawn compounds.
# Test: DUX4 transcriptional activity inhibition in cells – 293T cells, Gaussia and Italica luciferase, primary screen (AID 1224904);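 on activity change, negative = inhibition: 0% = median of neutral control wells and -100% = median of positive control wells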
# Details: 293T-iDUX4 ZSCAN4-Gaussia luciferase reporter, 24 h, stronger effect = lower value, concentration not given here; for Gaussia minus Italica difference: measured here: selective DUX4 reporter inhibition
# [1] = measured here: Italica tet-on control reporter
SMILES,"activity change, negative = inhibition","activity change, negative = inhibition [1]",Gaussia minus Italica difference
CO[C@H]1CN(C)C(=O)c2ccc(NC(=O)c3cccc(F)c3)cc2OC[C@@H](C)N(C(C)=O)C[C@@H]1C,1.79% (inactive),2.12%,-0.333%
O=C(CN1CCOCC1)N1C[C@@H]2N[C@H](C1)C2c1ccc(-c2ccncc2)cc1 (stereo partly drawn),15.1% (inactive),19.9%,-4.83%
C[C@H](O)C#Cc1ccc([C@@H]2[C@H](CO)N3CCCCN(CC4CC4)C[C@@H]23)cc1,4.25% (inactive),9.01%,-4.76%
CS(=O)(=O)N1C[C@@H](O)COC[C@@H]2O[C@H](CC(=O)NC3Cc4ccccc4C3)CC[C@H]21,6.74% (inactive),-3.08%,9.82%
COC(=O)[C@@H]1[C@@H](CO)[C@@H]2Cn3c(ccc(-c4ccccc4F)c3=O)[C@@H]2N1CC1CCOCC1,-4.32% (inactive),8.44%,-12.8%
C[C@@H](O)C#Cc1ccc([C@@H]2[C@H]3CN(C(=O)c4ccc5c(c4)OCO5)CCCCN3[C@H]2CO)cc1,1.93% (inactive),10.3%,-8.36%
CCCNC(=O)C[C@H]1CC[C@H]2[C@H](COc3ccc(NC(=O)CC)cc3C(=O)N2C)O1,2.97% (inactive),-1.81%,4.79%
CC(C)[C@@H]1COCc2cnnn2CCC[C@H](C)C(=O)N1,-1.36% (inactive),-1.01%,-0.347%
CS(=O)(=O)N1CCCCN2[C@H](CO)[C@H](c3ccc(-c4cccc(C#N)c4)cc3)[C@H]2C1,1.86% (inactive),-1.58%,3.44%
COc1ccc2c3c([nH]c2c1)[C@@H](CO)N(C(=O)NC(C)C)CC31CN(C(=O)C2CCCC2)C1,6.7% (inactive),0.3%,6.4%
CN(C)C(=O)c1cccc(-c2ccc3c(c2)[C@H]2[C@H](CCN2C(=O)c2cccnc2)[C@H](CO)N3)c1,-0.714% (inactive),0.0796%,-0.793%
CCCNC(=O)Nc1ccc2c(c1)C(=O)N(C)[C@@H]1CC[C@@H](CC(=O)NC)O[C@H]1CO2,5.07% (inactive),8.03%,-2.97%
C/C=C/c1ccc2c(c1)O[C@@H](CN(C)C(=O)c1ccccn1)[C@H](C)CN([C@@H](C)CO)S2(=O)=O,-2.65% (inactive),3.66%,-6.3%
COc1cccc(-c2ccc([C@@H]3[C@@H](CO)N(C(=O)c4ccccn4)[C@H]3C#N)cc2)c1,5.81% (inactive),-1.92%,7.74%
COc1ccccc1S(=O)(=O)N1CC[C@H]2[C@@H](CO)N(C)c3ccc(C#Cc4ccccc4)cc3[C@H]21,8.89% (inactive),12.9%,-4.03%
CCNC(=O)[C@H]1[C@H](CO)[C@H]2Cn3c(ccc(-c4ccc(OC)cc4)c3=O)[C@H]2N1Cc1ccccc1,-4.11% (inactive),-4.47%,0.354%
CN1c2ccc(Br)cc2[C@@H]2[C@@H](CCN2C(=O)Cc2ccccc2)[C@@H]1CO,6.02% (inactive),3.73%,2.29%
O=C(C[C@@H]1CC[C@@H]2[C@H](COC[C@H](O)CN2Cc2cccc(F)c2)O1)NCc1ccncc1,6.79% (inactive),-2.25%,9.04%

SMILES,"activity change, negative = inhibition","activity change, negative = inhibition [1]",Gaussia minus Italica difference
C[C@H](CO)N1C[C@H](C)[C@H](CN(C)C(=O)CCN(C)C)OCc2ccccc2-c2c(n(C)c3ccccc23)C1=O,0.0892% (inactive),6.32%,-6.23%
CCCNC(=O)[C@@H]1[C@@H](CO)[C@@H]2Cn3c(cccc3=O)[C@H]1N2C(=O)Nc1cc(F)ccc1F,6.78% (inactive),10.8%,-3.98%
C[C@@H]1CN([C@@H](C)CO)C(=O)c2c(c3ccccc3n2C)-c2ccccc2CO[C@@H]1CN(C)S(=O)(=O)CC(F)(F)F,18.5% (inactive),1.21%,17.3%
CCCNC(=O)N1CCC2(CC1)CN(C(=O)c1cccnc1)[C@@H](CO)c1[nH]c3cc(OC)ccc3c12,8.76% (inactive),-3.75%,12.5%
CO[C@@H]1CN(C)C(=O)c2cc(NS(=O)(=O)c3cn(C)cn3)ccc2OC[C@@H](C)N(CCC(F)(F)F)C[C@H]1C,2.8% (inactive),2.78%,0.0206%
COc1ccc(CNC(=O)C[C@H]2C[C@@H]3c4cc(NC(=O)NC5CCCC5)ccc4O[C@@H]3[C@H](CO)O2)cc1,8.81% (inactive),6.85%,1.96%
O=C1N[C@H](c2ccccc2)COCc2cn(nn2)CC[C@@H]1Cc1ccc(Cl)cc1,-6.57% (inactive),-14.5%,7.94%
CCC(=O)N1CC2(C1)[C@@H](c1ccc(C3=CCCC3)cc1)[C@@H](CO)N2C(=O)COC,2.59% (inactive),3.57%,-0.983%
COCC(=O)Nc1ccc2c(c1)C(=O)N(C)[C@@H]1CC[C@H](CC(=O)NCCc3ccccc3)O[C@@H]1CO2,0.635% (inactive),5.13%,-4.5%
COCC(=O)N1[C@H](CNC(=O)c2ccccn2)[C@H](c2ccccc2)[C@@H]1CO,-0.865% (inactive),1.68%,-2.54%
CN(C)c1ccc2c(c1)[C@H]1C[C@H](CC(=O)O)O[C@H](CO)[C@H]1O2,1.12% (inactive),6.76%,-5.64%
CCC(=O)N(C)C[C@H]1[C@H](c2ccc(-c3ccccc3F)cc2)[C@@H](CO)N1C(C)=O,3.08% (inactive),7.42%,-4.34%
CCS(=O)(=O)N1Cc2cc(C(=O)N(C)C)nc(-c3cccc(-c4ccc(C#N)cc4)c3)c2[C@H]1CCO,0.897% (inactive),2.65%,-1.75%
C[C@@H]1CCCCO[C@H](CN(C)Cc2ccc(C(=O)Nc3ccccc3N)cc2)[C@H](C)CN([C@H](C)CO)C(=O)c2cc(N(C)C)ccc2O1,1.16% (inactive),0.261%,0.898%
Cc1ccccc1S(=O)(=O)Nc1ccc2c(c1)C(=O)N(C)[C@@H]1CC[C@@H](CC(=O)O)O[C@@H]1CO2,-2.51% (inactive),-0.782%,-1.73%
COc1ccccc1C#Cc1ccc([C@H]2[C@@H](C#N)N(C(=O)C3CCCCC3)[C@@H]2CO)cc1,-1.13% (inactive),-0.0756%,-1.05%
CCCNC(=O)C[C@@H]1CC[C@H]2[C@H](COc3ccc(NS(=O)(=O)c4ccccc4C)cc3C(=O)N2C)O1,1.9% (inactive),7.5%,-5.61%
